Screens from PubChem.
An excerpt weighted towards active compounds, which were near 21% of everything screened.
Shiga inhibitor = blocks Shiga toxin action in Vero cells; 290,000 compounds, 9.2% hits; Vero cells, Shiga toxin protein synthesis inhibition reporter; inhibition, % at 38.7 µM; in the data active means inhibition mostly above about 28%, no sharp cut-off; inactive means mostly below about 43%; further: 0% is about no effect
NS1 function inh = influenza NS1 inhibition. Potency, µM (highest dose often 46.1 µM), for inactives: top-dose activity, positive = more growth. AID 2326. 270,000 compounds, 0.4% hits; calls by dose curve; further: potency means the concentration at half of the fitted maximal effect; actives are rising curves; nearly all actives have a fitted effect of over 50% in size
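Recovery from NS1-induced slow growth read by OD600 in budding yeast switched to galactose assay medium (pH 6.0, -URA) at 1:100 dilution. Compound 23 nl per well; the matching strain lacking NS1 serves as control.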
Pf growth 96h = P. falciparum growth inhibition at 96 hour, primary screen for plastid delayed-death inhibitors; P. falciparum luciferase reporter growth, 96 h; Potency, µM (titrated, usually from 28.7 µM), for the others: at the top dose activity change, negative = inhibition, hits mostly inhibitors; 320,000 compounds, 6.9% hits; further: potency means the concentration at half of the fitted maximal effect; on the % scale 0 is the no-effect control and ±100 the full control effect
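Compounds incubated with erythrocytes infected by luciferase-expressing P. falciparum (2% hematocrit, 0.05% parasitemia final) for 96 hours, 37 C in 5% CO2. Growth inhibition scored as decreased luciferase luminescence.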
SARS PLP yeast = SARS-CoV PLP inhibition in yeast; 330,000 compounds, 0.19% hits; AID 485353; S. cerevisiae expressing SARS-CoV PLpro, growth rescue; Potency, µM (titrated, usually from 32.9 µM), for inactives: at the highest dose activity, positive = growth rescue, most hits filed as activators; calls by dose curve; further: potency means the concentration at half of the fitted maximal effect; 0% is about no effect; nearly all actives have a fitted effect of over 55% in size
CHX counter = counter-screen hit for Shiga toxin inhibitors, cycloheximide. cell reporter, cycloheximide protein synthesis inhibition counterscreen. max response, %. 300,000 compounds, 12% hits; in the data active means max response mostly above about 13%, no sharp cut-off; inactive means mostly below about 14%; further: read at 38.3 µM for the half of the compounds with a filed dose; 0% is about no effect
Pf growth 48h = inhibits P. falciparum growth in the first generation, 48 h; P. falciparum luciferase growth in erythrocytes, 48 h; 310,000 compounds, 5.9% hits; Potency, µM (top dose mostly 28.7 µM), without a hit: at the highest dose activity change, negative = inhibition, most hits filed as inhibitors; further: potency means the concentration at half of the fitted maximal effect; on the % scale 0 is the no-effect control and ±100 the full control effect
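A one-generation exposure of luciferase-tagged malaria parasites in RPMI 1640/Albumax erythrocyte culture, 37 C and 5% CO2. Inhibition is inferred from decreased luminescence after adding detection reagent.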
* marks the source's active call; other numbers are inactive results; u = inconclusive; x = not tested or not shown; [ ] = dose if it differs, or a comment. Unless noted, the call rests on the fitted dose curve; in most records, active means well fitted inhibition curve with a large enough effect; inconclusive means small, poorly fitted or top-dose-only effect, or another doubt; inactive means no such curve, though single readings can be large or run the other way.

SMILES	Shiga inhibitor	NS1 function inh	Pf growth 96h	SARS PLP yeast	CHX counter	Pf growth 48h
COc1ccccc1C(CNC(=O)c1oc2ccccc2c1C)N1CCCC1 (stereo not given)	x	x	13µM*	2%	x	u
CCOC(=O)C1CCN(C(=O)c2ccc(OC)cc2OC)CC1	-9	-3%	13µM*	3%	1	4%
Cn1c(Br)nc2c1c(=O)n(CC(O)COc1ccccc1)c(=O)n2C (stereo not given)	15	-18%	289%	0%	-5	-5%
CCOC(=O)c1sc(NC(=O)COC(=O)Cn2cnc3ccccc32)c(C(=O)OCC)c1C	-2	-10%	u	-17%	5	u
O=C(OCc1nnc(-c2ccccc2)o1)c1cc([N+](=O)[O-])ccc1Cl	-5	x	-2%	-4%	-4	17%
COC(=O)CCCN1C(=O)c2cccc3cccc(c23)C1=O	28	-33%	u	-3%	24*	3%
COc1ccccc1N(C)S(=O)(=O)c1ccc(C(=O)NNC(=O)c2ccccc2O)cc1	x	x	u	-2%	x	u
O=C(CSc1ccccn1)Nc1ccc2c(c1)C(=O)c1ccccc1C2=O	20	25%	0%	-3%	43*	164%
CCOCC(=O)Nc1cc(C)on1	-5	x	u	2%	1	5%
O=C1CCCC(=O)C1=Cc1c[nH]c2ccccc12	-11	-2%	1%	3%	-1	x
COc1ccc(C(=O)OC(C)CN2CCN(C)CC2)cc1 (stereo not given)	36	6%	u	0%	12*	20%
C#CCn1cnc2c(oc3ccccc32)c1=O	74	-20%	24%	-2%	34*	49%
Cc1cccc(CSc2cccc3cccnc23)c1	152*	-125%	4.7µM*	-27%	60*	32%
O=C(NC1CCCCC1)N1CCN(c2ccccc2Cl)CC1	20	-30%	46%	-4%	10	30%
Clc1ccc(SCCCCn2ccnc2)cc1	14	-49%	u	-3%	2	u
CN(C)S(=O)(=O)c1ccc(Cl)c(NC(=O)CN2C(=O)NC3(CCc4ccccc43)C2=O)c1 (stereo not given)	x	x	-22%	2%	x	u
COc1ccc(CN2C(=S)NC(C)(C)CC2(C)O)cc1 (stereo not given)	-3	10%	-11%	5%	-3	-5%
C=CCOc1ccccc1CN1CCCC(CCC(=O)N(C)CCc2ccccn2)C1 (stereo not given)	2	-3%	12µM*	-1%	1	-4%
Cc1ccc(C(=O)NN(CCC(=O)NC(C)(C)C)C2=NS(=O)(=O)c3ccccc32)cc1	-11	-12%	5.9µM*	11%	-1	-9%
O=C(/C=C/c1ccco1)NCCc1ccccc1	81*	x	u	0%	47*	99%
O=C(Nc1ccc2c(c1)OCCO2)c1ccccc1F	50*	-58%	u	-4%	47*	x
COc1ccc(C)cc1-n1nnnc1SCc1nc2ccccc2s1	129*	5%	90%	-6%	45*	56%
Cc1ccc2c(c1)C(=O)CC1(CCCCCC1)O2	3	3%	80%	-1%	1	54%
CC(=O)c1ccc(S(=O)(=O)N2CCN(C(C)C(=O)N(C)Cc3ccccc3)CC2)cc1 (stereo not given)	x	x	x	0%	x	x
Cc1ccc(NC(=O)CCOc2ccccc2)c(C)c1	39	-5%	78%	-3%	13*	-2%[0.00184 µM]
SMILES	Shiga inhibitor	NS1 function inh	Pf growth 96h	SARS PLP yeast	CHX counter	Pf growth 48h
CCOc1ccc(C(=O)OCC(=O)N(Cc2ccccc2)Cc2ccccc2)cc1OC	x	x	u	-4%	x	12µM*
COc1cc2[nH]c(=O)n(CCC(=O)N3CCN(c4cc(Cl)ccc4C)CC3)c(=O)c2cc1OC	8	19%	0%	-1%	-2	12µM*
CC(C)N(C(=O)CSc1nc2ccccc2n1Cc1ccccc1F)C(C)C	-4	-2%	-22%	20%	-2	10µM*
CCC(=O)Nc1ccc(NC(=O)c2oc3ccccc3c2C)cc1	24	-28%	u	1%	10*	88%
CCOc1ccc(N2C(=O)C(=O)/C(=C(/O)c3ccccc3)C2c2ccccc2[N+](=O)[O-])cc1 (stereo not given)	9	9%	u	0%	-2	-2%
CCOc1ccccc1C(C(=O)NC1CCCC1)N(C(=O)c1csnn1)C1CC1 (stereo not given)	-9	-3%	-6%	2%	-2	-11%
CC(=O)N(c1ccc(Cl)cc1)c1c[nH]c2ccccc12	-15	2%	6.6µM*	55%	-4	12µM*
CC(C)(Oc1ccc(Cl)cc1)C(=O)N(Cc1ccccc1)c1ccccn1	-13	-33%	1.9µM*	-33%	-2	u
CC1CCC/C(=N\NS(=O)(=O)c2ccccc2)C1 (stereo not given)	7	-2%	56%	0%	1	38%
O=C(CN1C(=O)CC(c2ccccc2)S(=O)(=O)c2ccccc21)N1CCCCC1 (stereo not given)	-5	x	u	0%	-3	-11%
CC(C)[C@H](NC(=O)c1ccco1)C(=O)OCC(=O)N1CCc2ccccc21	73*	-24%	x	0%	14*	33%
O=C1C(Cc2ccccc2)Nc2ncnc(N3CCN(c4ccccc4)CC3)c2N1Cc1ccccc1 (stereo not given)	x	x	2.9µM*	0%	x	2.9µM*
COc1ccc(CC2(CO)CCN(C(C)Cc3ccc(Cl)cc3)CC2)cc1 (stereo not given)	-8	5%	8%	0%	1	12µM*
COC(=O)c1sc2nc3c(cc2c1N)CCCC3	99*	-9%	-3%	-4%	39*	172%
Cc1nnc(C)n1/N=C/c1cc(Br)ccc1O	-18	5%	-21%	1%	1	7%
O=C(O)[C@@H]1CCCN1C(=O)c1ccccc1N1C(=O)[C@@H]2Cc3c([nH]c4ccccc34)C(c3cccc(Cl)c3)N2C1=O (stereo not given in full)	-2	u	10µM*	4%	-3	u
COc1cc(C)c(NC(=O)C2CCN(S(=O)(=O)c3cccs3)CC2)cc1OC	x	x	7%	2%	x	-10%
COc1ccccc1OCC#CCN1CCCCCC1	16	6%	-23%[1.15 µM]	-1%	-1	20%
COc1ccc(CCC(=O)Nc2ccc(Br)cn2)cc1	78	u	x	4%	38*	-9%
O=C(NCCc1c[nH]c2ccccc12)c1cnc2n(c1=O)CCS2	59*	-1%	34%	-10%	30*	70%
CCOC(=O)c1cc(C)sc1NC(=O)CSC1=NCCS1	-21	-21%	9.3µM*	-1%	-6	u
Cc1ccn2c(NC3CCCC3)c(-c3ccncc3)nc2c1	4	x	u	3%	4	37%
C=CCSc1nc(=O)n2ccc(C)cc2n1	37	x	u	-2%	28*	11%
CCc1cc(=O)oc2cc(C)cc(OCC(=O)N3CCC(C(=O)NC(C)C)(c4ccccc4)CC3)c12	-8	6%	10µM*	-6%	1	10µM*
